Screens as filed in PubChem.
V-ATPase pH = alters yeast V-ATPase proton transport; 0.37% of 350,000 active; S. cerevisiae, pHLuorin cytosolic pH fluorescence; response, % at 10 µM; in the data active = response mostly above about 7.3%, no sharp cut-off; inactive = mostly below about 5.4%; note: actives read high
tim23-1 inh = inhibits growth of tim23-1 mutant yeast; S. cerevisiae tim23-1 growth, BacTiter-Glo luminescence, 24 h; inhibition, % at 20 µM; 1.3% of 330,000 active; AID 463212;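 active = growth inhibition of the mutant yeast at or above 50%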;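 note: temperature-sensitive mutant grown at 25 °C; plate controls were DMSO-treated mutant yeast for no effect and medium wells lacking yeast for full effect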
NALP1 yeast inh = NALP1 inhibition; S. cerevisiae NALP1/ASC/caspase-1 growth, X-gal OD620, 72 h; inhibition, % at 10 µM; 0.61% of 280,000 active; AID 2071; in the data active = inhibition mostly above about 24%, no sharp cut-off; inactive = mostly below about 32%
TIM10 inh = inhibits growth of TIM10 yeast strain; S. cerevisiae TIM10 strain growth, BacTiter-Glo luminescence, 24 h; 1.4% of 330,000 active; inhibition, % at 10 µM;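 active = inhibition of 40% or more at the single tested concentration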;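 note: wild-type TIM10 isogenic control strain grown at permissive 25 °C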
NALP3 yeast inh = NALP3 inhibition in yeast | Yeast reconstituted NLRP3/ASC/caspase-1, beta-gal luminescence, 24 h | 0.39% of 330,000 active | inhibition, % at 10 µM | AID 2825;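 active = inhibition of 50% or more; inactive = inhibition below 50%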;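 note: plate controls were induced DMSO wells for no effect and uninduced yeast grown without galactose for full effect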
tim10-1 inh = tim10-1 yeast growth inhibition. inhibition, % at 20 µM. 2.2% of 330,000 active. S. cerevisiae tim10-1 ts strain growth, BacTiter-Glo, 24 h. AID 463190;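 active = inhibition of at least 40%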;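 note: mutant grown at 25 °C; 0% = DMSO wells with yeast and 100% = wells holding no yeast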
* marks the source's active call; other numbers are inactive results; . = no result shown. Sampled rows, rich in hits. Any-hit rate of the full collection: about 4.2%.

SMILES	V-ATPase pH	tim23-1 inh	NALP1 yeast inh	TIM10 inh	NALP3 yeast inh	tim10-1 inh
COc1ccc(S(=O)(=O)N(CCCN2CCOCC2)Cc2cccc3ccccc23)cc1	2.4	6.2	39.1*	9.7	-5.5	23.1
COCCCNC(=O)c1ccc2nc(Cc3ccc(OC)cc3)oc2c1	-2.1	15.6	25.1*	-3.9	14.6	6.7
CCOc1ccc(CN2CCN(CC(O)Cn3c4ccccc4c4ccccc43)CC2)cc1 (configuration not stated)	-1.1	-22.9	76.7*	-38.4	38.6	-64.1
CC(=O)Nc1nc(-c2ccccc2)c(-c2ccccc2)o1	1.3	45.6	17.6	30.1	-28.9	39.8
Cc1ccc(N2C(=O)/C(=C/c3cccnc3)SC2=S)cc1	-3.0	25.0	18.1	8.7	17.3	18.5
Cc1c(N=C2C(=O)Nc3ccccc32)c(=O)n(-c2ccccc2)n1C	9.3*	7.4	6.0	-3.8	20.2	10.3
Cc1nn(C)c(C)c1NC(=O)CN1CCC(O)(c2ccc3c(c2)OCO3)CC1	-3.2	-11.3	30.6*	5.0	4.0	2.2
Cc1cc(=O)[nH]c(SCC2COC3(CCCCC3)O2)n1 (configuration not stated)	6.8	7.2	7.6	3.6	22.6	9.0
COc1ccc(NC(=O)C(=O)NCCC2CCCCN2S(=O)(=O)c2ccccc2)cc1 (configuration not stated)	-9.8	-12.4	.	-8.5	27.9	-27.3
CN(C)C(=S)NC(=S)Nc1ccc2ccccc2c1	2.6	.	.	.	.	.
CCCCCCSc1ccc([C@H]2N[C@@](C)(C(=O)OC)[C@H]3C(=O)N(CC)C(=O)[C@@H]23)cc1	1.7	38.5	.	33.2	2.8	32.8
COC(=O)c1cc(CSc2nc3ccccc3c(=O)n2C)oc1C	-4.8	13.7	24.2*	3.8	23.2	17.2
Cc1ccc(S(=O)(=O)NCc2ccco2)cc1C	-3.9	-4.9	24.3	4.7	14.2	3.2
COc1ccc(C(=O)N/N=C\c2coc3ccc(C)cc3c2=O)cc1	-4.9	43.3	0.5	27.7	-6.9	20.2
CCOC(=O)C1=CN(CC)S(=O)(=O)NC1CC (configuration not stated)	-2.3	19.5	.	-5.6	.	3.2
Cc1c2cc(O)c(=O)cc-2oc2cc(O)c(O)cc12	205.7*	4.2	0.8	-19.2	10.4	17.5
Cc1c(NC(=S)N2CCN(c3ccc(F)cc3)CC2)c(=O)n(-c2ccccc2)n1C	-0.2	7.0	-7.5	-0.4	23.8	0.2
Cc1ccc(NC(=O)COC(=O)C2=NNC(=O)CC2)c(Br)c1	3.6	7.5	.	2.8	6.3	12.3
CN(Cc1nc(-c2ccc(Cl)cc2)no1)C(=O)c1ccc2c(c1)OCO2	1.6	-4.5	.	-29.7	19.7	-14.4
COc1ccc(C(=O)Cn2c(C)nc([N+](=O)[O-])c2Br)cc1	1.9	26.2	-15.9	17.7	-1.5	15.2
COc1ccc(-c2cc(C(=O)Nc3c(F)cc(F)cc3Br)no2)cc1	-3.8	-62.3	4.7	-54.4	20.2	-12.7
O=c1[nH]c2c(s1)C(c1ccccc1)C1C3CCC(C3)C1S2 (configuration not stated)	1.0	7.3	-0.3	13.2	16.3	13.7
c1ccc(-c2nnc(OCc3cccnc3)c3ccccc23)cc1	-1.4	-0.4	14.3	-63.9	25.8	-16.2
CC(NCC(O)COC1CCC(C(C)(C)C)CC1)c1ccccc1 (configuration not stated)	0.7	-153.6	25.2*	-82.2	32.2	-7.5
COc1ccc(C(=O)C2CCCN(Cc3c[nH]c4ccccc34)C2)c(OC)c1 (configuration not stated)	0.7	5.5	27.9*	-0.5	13.5	21.9
SMILES	V-ATPase pH	tim23-1 inh	NALP1 yeast inh	TIM10 inh	NALP3 yeast inh	tim10-1 inh
C[C@]12CCC(=O)CC1=CCC1C3CC=C(C#N)[C@@]3(C)CC[C@@]12O (some centres not stated)	71.4*	21.1	15.3	-16.3	21.2	17.1
O=C(COC(=O)c1ccccc1Br)NCCC1=CCCCC1	6.5	14.2	38.4*	17.0	8.3	14.8
Cc1ccc(S(=O)(=O)N2CCOCC2)cc1C(=O)OCCOc1cccc(Cl)c1	-0.2	5.7	.	3.4	22.0	38.1
Cc1cc(C(=O)Nc2ccc3ccccc3c2)oc1C	1.2	46.0	14.1	27.1	43.3	20.3
CC(OC(=O)CNC(=O)C12CC3CC(CC(C3)C1)C2)C(=O)Nc1ncc(Cl)cc1Cl (configuration not stated)	1.3	40.2	40.3*	23.9	-5.8	29.8
Cc1c(-c2ccc(F)cc2)[n+](=O)c(-c2ccc(F)cc2)c(C)n1[O-]	-6.8	7.3	41.9*	-1.0	19.7	3.9
COC(=O)c1ccccc1NC(=O)CSc1n[nH]c(-c2cccnc2)n1	-0.3	12.6	33.3*	20.3	11.1	13.0
COCCOC(=O)C(C#N)c1nc2ccccc2nc1N1CCN(Cc2ccccc2)CC1 (configuration not stated)	4.9	25.4	7.5	23.4	22.0	25.0
Cc1ccc(C(=O)OCC(=O)Nc2ccc3c(c2)OCO3)c(O)c1	0.8	-1.9	.	-5.8	15.6	-22.5
CC(/C=N/NC(=O)c1ccc(Br)cc1)=C\c1ccccc1	-3.7	23.9	36.1*	0.3	8.4	10.6
CCOCCCNC(=O)c1ccc(OC)cc1	-1.6	7.9	27.6*	-20.5	-4.6	9.6
Cc1nc2ccc(NC(=O)c3cc([N+](=O)[O-])cc([N+](=O)[O-])c3Cl)cc2s1	1.2	.	57.5*	.	.	.
Cc1ccc(/C=C2/Sc3ccc(C(=O)N4CCN(C)CC4)cc3NC2=O)cc1	4.1	28.1	21.4	14.1	11.6	25.2
O=c1[nH]c2ccccc2n1Cc1ccccc1	1.8	1.6	21.0	-7.3	13.8	-8.6
CC(C)N1C/C(=C/c2cccnc2)C(=O)/C(=C/c2cccnc2)C1	-1.4	.	105.8*	.	.	.
Cc1ccc(S(=O)(=O)N2CCCCC2)cc1C(=O)OC(C)C(=O)NCC1CCCCC1 (configuration not stated)	-0.9	8.9	.	6.7	11.9	15.4
O=C(CCS(=O)(=O)c1cc2c(cc1Cl)NC(=O)CO2)NCc1ccc(F)cc1	-1.1	-7.9	19.8	4.8	11.3	-8.7
COc1ccc([C@H]2C(C(=O)O)=C[C@@H](C(C)(C)C)N2S(=O)(=O)c2ccccc2)cc1	-3.8	0.8	.	1.3	-1.0	-2.5
NS(=O)(=O)c1ccc(CCNC(=O)c2cc(-c3ccccn3)nc3ccc(Br)cc23)cc1	1.7	-51.5	40.6*	-16.6	19.7	-39.2
O=S(=O)(Nc1ccc2c(c1)OCCO2)c1cccc2nsnc12	-3.1	0.0	31.2*	-16.0	16.8	10.2
CC(=O)c1cccc(NC(=O)/C=C/c2ccc(S(=O)(=O)N3CCOCC3)cc2)c1	-6.7	12.3	.	2.2	23.6	11.3
COC(=O)CSc1nc(N2CCCCC2)c2c(c1C#N)CCCC2	4.3	16.8	9.4	27.2	6.4	25.3
CC1=Nn2c(nnc2-c2ccccc2F)SC1	15.4*	-13.2	3.6	6.3	-0.5	8.9
COC(=O)c1cc(-c2ccc(C)o2)nc2ccccc12	0.3	14.7	13.1	21.6	24.6	22.8
